{"source": "the supplement of paper PMC8975748", "system": "Saccharomyces cerevisiae BY4741 SeMeCo community", "assay": "mean cell size (pixel area) (pixels); higher = larger cells", "settings": "10 µM; 24 h; SM minimal medium", "procedure,_shortened": "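Yeast cells were fixed with paraformaldehyde, imaged by automated confocal microscopy and analysed in Harmony to obtain mean cell pixel area per well. They came from a four-plasmid fluorescent Saccharomyces cerevisiae BY4741 community, each plasmid complementing one auxotrophy and carrying a fluorescent marker. Before imaging, 70 µl of culture at OD600 = 0.3 was incubated for 24 h in SM medium in 384-well plates predosed acoustically with drug (final 10 µM). Values are means of 3 replicates. Same SeMeCo high-content imaging drug screen: Selleck FDA-approved drugs at 10 µM, 24 h in SM medium, 384-well plates, 3 replicates.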", "note": "Counter-ions that a name gives are not always drawn. ± gives the standard deviation of the averaged measurements."}
{"compound": "CCCCCCCCCC(=O)N[C@H]1[C@H](Oc2c3cc4cc2Oc2ccc(cc2Cl)[C@@H](O[C@@H]2O[C@H](CO)[C@@H](O)[C@H](O)[C@H]2NC(C)=O)[C@@H]2NC(=O)[C@H](NC(=O)[C@@H]4NC(=O)[C@H]4NC(=O)[C@@H](Cc5ccc(c(Cl)c5)O3)NC(=O)[C@H](N)c3ccc(O)c(c3)Oc3cc(O)cc4c3)c3ccc(O)c(c3)-c3c(OC4O[C@H](CO)[C@@H](O)[C@H](O)[C@@H]4O)cc(O)cc3[C@@H](C(=O)O)NC2=O)O[C@H](CO)[C@@H](O)[C@@H]1O", "note": "(some centres not stated) [Teicoplanin]", "values": [{"measurement": "mean cell size", "value": "11.8 ± 0.16"}]}
{"compound": "CC(C)(C)[C@H]1CC[C@H](CC2=C(O)C(=O)c3ccccc3C2=O)CC1", "note": "[Buparvaquone]", "values": [{"measurement": "mean cell size", "value": "12.1 ± 0.18"}]}
{"compound": "CN(C)[C@@H]1C(O)=C(C(N)=O)C(=O)[C@@]2(O)C(O)=C3C(=O)c4c(O)ccc(Cl)c4[C@@H](O)[C@H]3C[C@@H]12", "note": "[Demeclocycline HCl]", "values": [{"measurement": "mean cell size", "value": "12.5 ± 0.32"}]}
{"compound": "O=C1C(O)=C([C@H]2CC[C@H](c3ccc(Cl)cc3)CC2)C(=O)c2ccccc21", "note": "[Atovaquone]", "values": [{"measurement": "mean cell size", "value": "12.39 ± 0.12"}]}
{"compound": "C[C@H]1c2cccc(O)c2C(=O)C2=C(O)[C@]3(O)C(=O)C(C(N)=O)=C(O)[C@@H](N(C)C)[C@@H]3[C@@H](O)[C@@H]21", "note": "[Doxycycline]", "values": [{"measurement": "mean cell size", "value": "12.1 ± 0.32"}]}
{"compound": "C=CC1=C(C(=O)O)N2C(=O)[C@@H](NC(=O)/C(=N\\O)c3csc(N)n3)[C@H]2SC1", "note": "[Cefdinir]", "values": [{"measurement": "mean cell size", "value": "12.48 ± 0.068"}]}
{"compound": "CO[C@H]1/C=C/O[C@@]2(C)Oc3c(C)c(O)c4c(c3C2=O)C2=NC3(CCN(CC(C)C)CC3)NC2=C(NC(=O)/C(C)=C\\C=C\\[C@H](C)[C@H](O)[C@@H](C)[C@@H](O)[C@@H](C)[C@H](OC(C)=O)[C@@H]1C)C4=O", "note": "[Rifabutin]", "values": [{"measurement": "mean cell size", "value": "12.6 ± 0.21"}]}
